Source: PubChem
Hits are enriched below; roughly 3.5% of the tested compounds scored in any of these assays.
BoNT F protease = blocks Botulinum neurotoxin F light chain protease. Multiplex microsphere protease cleavage assay, flow cytometry. inhibition, % at 10 µM. 360,000 tested, 0.22% active; in the data active means inhibition above about 35%, passing the limit was not always enough; inconclusive means no clear call, values can overlap the other calls; further: plate controls were buffer without enzyme for full effect and enzyme alone for no effect
Anthrax LF prot = inhibitors of Bacillus anthracis lethal factor protease | inhibition, % at 10 µM | 360,000 tested, 0.12% active | P15917 | multiplex microsphere protease cleavage assay, LF; further: plate controls were buffer without enzyme for full effect and enzyme alone for no effect
BoNT A protease = blocks Botulinum neurotoxin A light chain protease. multiplex microsphere protease substrate cleavage, flow cytometry. inhibition, % at 10 µM. 360,000 tested, 0.17% active; further: plate controls were buffer without enzyme for full effect and enzyme alone for no effect
Autofluor counter = compound fluorescence in toxin protease inhibitor counterscreen; fluorescence intensity (test concentration not listed); 360,000 tested, 3.1% active; compound autofluorescence counterscreen, microsphere flow cytometry; stronger effect = higher value; AID 624483; in the data active means fluorescence intensity above about 16000; inconclusive means no clear call, values can overlap the other calls
Starred values were filed as active, the others as inactive; ? = inconclusive. Unless noted, no stated cut-off is given here; in the data, active means inhibition above about 30%; inconclusive means no clear call, values can overlap the other calls; inactive means below that.

SMILES | BoNT F protease | Anthrax LF prot | BoNT A protease | Autofluor counter
COC(=O)CC1COc2ccccc2N1C(=O)c1cc(OC)c(OC)c(OC)c1 (stereo not drawn) | -14 | 3 | -2 | 2893
COc1cccc(CN2CCN(c3ncccn3)CC2)c1 | -3 | -2 | 0 | 22009*
CCNC(=S)NNC(=O)c1cc(-c2cc(C)ccc2C)nc2ccccc12 | 3 | -1 | 1 | 19654*
CCOC(=O)c1c(C)n(C)c2ccc(O)c(S(=O)(=O)c3ccccc3)c12 | -2 | -1 | -2 | 24053*
CN(Cc1nc(-c2ccccn2)no1)S(=O)(=O)c1ccc(Cl)cc1 | 4 | 1 | 4 | 21655*
CCCSc1nnc(CSc2nc3ccccc3s2)n1-c1ccccc1 | -6 | -3 | -1 | 17205*
C=CCn1c(=O)c2c(nc3n2CCN3c2cccc(Cl)c2C)n(C)c1=O | -2 | -3 | 0 | 16780*
COc1ccc(-n2c(/C=C/c3ccc(O)c(OC)c3)nc3ccccc3c2=O)cc1 | 36* | -1 | 2 | 2862
O=C(C1CCN(S(=O)(=O)c2ccccc2)CC1)N1CCOCC1 | -2 | -2 | ? | 16459*
NC(CCc1ccccc1)c1csc(NC(=O)Nc2ccccc2Oc2ccccc2)n1 (stereo not drawn) | -33 | -7 | 0 | 3887
CCOC(=O)CNC(=O)Cn1cnc2c(nnn2-c2ccc(C)cc2)c1=O | 10 | -12 | 10 | 18628*
COC(=O)c1cccc(-n2c(=O)n(Cc3ccccc3)c(=O)c3[nH]cnc32)c1C | 14 | 24 | 3 | 2894
Cc1ccc(C(=O)OCC(=O)c2c[nH]c3ccccc23)cc1NC(=O)c1ccco1 | 1 | -3 | 1 | 3218
O=C(COc1ccc(Cl)cc1)N1CCN(S(=O)(=O)c2cc(F)ccc2F)CC1 | -1 | -5 | 0 | 2890
Cc1nc2scc(C)n2c(=O)c1S(=O)(=O)Nc1ccc(N2CCOCC2)cc1 | -8 | -2 | -1 | 6216
CC1CCCCC1n1c(=S)[nH]c2ccccc2c1=O (stereo not drawn) | -2 | -13 | -2 | 23138*
O=C(CSc1nncc2ccccc12)N1CCCCC1 | -12 | -9 | -2 | 5472
CCOc1ccccc1-c1nc(-c2ccc(NC(=O)Cc3ccccc3OC)cc2)no1 | -6 | 2 | 0 | 3559
CC1(C)CC(=O)C2=C(C1)c1c(ccc3ccccc13)NC2c1ccc(C(=O)O)cc1 (stereo not drawn) | -10 | -9 | -1 | 3009
NC(=O)C1(N2CCCCC2)CCN(C(=S)NCCc2ccccc2)CC1 | -6 | 3 | 0 | 4719
O=C1c2cccc([N+](=O)[O-])c2C(=O)N1C1CCCCC1 | -3 | -5 | -1 | 3218
O=C(COc1cc2oc(=O)c3c(c2cc1Cl)CCC3)N1C[C@H]2C[C@@H](C1)c1cccc(=O)n1C2 | -4 | -3 | -1 | 5451
CC1CCCN(C(=O)Cc2cccc3ccccc23)C1 (stereo not drawn) | ? | 10 | 0 | 4073
O=C(O)CCn1c(C2CCCCC2)nc2ccccc21 | 1 | -3 | 0 | 10101
COc1ccc(C(=O)OCCN=C2NS(=O)(=O)c3ccccc32)cc1OC | 7 | 2 | 7 | 21489*
SMILES | BoNT F protease | Anthrax LF prot | BoNT A protease | Autofluor counter
COc1ccc(NC(=O)CN2CCC(NC(=O)C3CCCCC3)CC2)cc1 | -2 | -1 | 0 | 23189*
CCOC(=O)C1(C)CCCN(C(=O)Cc2ccc3ccccc3c2)C1 (stereo not drawn) | -2 | 2 | -1 | 3572
Cc1ccc(S(=O)(=O)NC2(C(=O)O)CCCC2)cc1 | -1 | 2 | 0 | 3815
CC(=O)Nc1cccc(C(=O)OCC(=O)N2CCN(C(=O)COC(=O)c3cccc(NC(C)=O)c3)CC2)c1 | -175 | -27 | -127 | ?
Cn1c(=O)[nH]c(=O)c2c1nc(NCc1ccco1)n2Cc1ccccc1Cl | -3 | -6 | 0 | 3674
Cc1ccc(NS(=O)(=O)c2ccc(N3C(=O)CCC3=O)cc2)cc1 | 10 | -18 | 7 | 18928*
O=C(NC12CC3CC(CC(C3)C1)C2)OCCNC1CCCCC1 | ? | 0 | 5 | 3946
Cc1ccc(-c2cc(C(=O)Nc3c(C)n(C)n(-c4ccccc4)c3=O)[nH]n2)c(O)c1 | 0 | -2 | ? | 22384*
Cc1ccc(NC2=CC(=O)C(=O)c3ccccc32)cc1 | -5 | -2 | -1 | 16510*
CCc1ccc(N(CC(=O)N2CCCC2)S(C)(=O)=O)cc1 | -1 | 0 | 0 | 3051
O=C1C2=C(SCCS2)C(=O)N1c1ccccc1 | 7 | 0 | 4 | 19116*
Cc1onc(-c2ccccc2)c1C(=O)N1CCCSC1=Nc1ccccc1 | -7 | 2 | 0 | 3264
Fc1ccccc1OCCCCN1CCCCC1 | ? | 0 | -7 | 4031
COc1cccc2cc(C(=O)CC3(O)C(=O)N(Cc4ccccc4)c4ccccc43)c(=O)oc12 (stereo not drawn) | -1 | -3 | 0 | 20419*
FC(F)(F)c1cccc(N2CCN(Cc3ccoc3)CC2)c1 | 2 | -5 | 0 | 10628
CCN(CC)S(=O)(=O)c1ccc2oc(C(=O)Nc3ccc(OC)cc3OC)c(C)c2c1 | -6 | -2 | -3 | 24222*
